Experimental data: PubChem BioAssay (NCI)
“And” between values parts separate entries of the source, which are not always exact repeats. Equal entries are not always repeated. The panel holds about 83,000 compounds, 20% with a hit somewhere; the sample as a whole holds those more often.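 A percent growth of 40 corresponds to 60% growth inhibition; 0 means no net growth; -100 means all cells died. Active threshold: below 10.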 Unmarked numbers belong to inactive results. The source made the active and inactive calls.

System: MDA-MB-468 breast
Test: NCI-60 one-dose screen, 48 h (100 = growth as untreated, 0 = no growth, -100 = all killed)
Conditions: 10 µM unless noted

SMILES	growth
C1=Cc2ccccc2N(c2nnc(-c3ccccc3)o2)c2ccccc21	98.7%
C#Cc1cc(OC)c(C(=O)Nc2ccc(F)cc2C(=O)Nc2cccc(S(=O)(=O)C(F)(F)F)c2)cn1	-31.3% (active)
CCSc1nc2c([nH]1)c(=O)n(C)c(=S)n2C	109%
Clc1ccc2c(c1)N(C1CCCN(Cc3ccccc3)C1)c1ccccc1S2 (configuration not stated)	29.5%
COc1cccc(-c2nn(-c3ccccc3)cc2-c2ccnc(NCCCNC(=O)c3ccc(F)cc3)c2)c1	13.7%
CC(O)c1cccc(/C(N)=N/C(N)=N/c2nc3ccccc3s2)c1 (configuration not stated)	103%
C=C1CCC2C3(C)COC(c4ccc(N(C)C)cc4)OC3CCC2(C)C1C/C=C1/C(=O)OCC1O (configuration not stated)	22.2%
COc1ccc(/C(C)=C(/c2ccc(OCCCN(C)C)cc2)c2ccc(OC(=O)c3ccccc3)cc2)cc1	94.9%
CCN(CC)CCC(CNc1ccnc2cc(Cl)ccc12)c1ccc(OC)cc1 (configuration not stated)	9.36% (active) and -3.58% (active)
CC1(C)Nc2cccc3c(N=Nc4ccc(N=Nc5ccccc5)c5ccccc45)ccc(c23)N1	95.9%
Cc1nn(-c2cc(=O)[nH]c3ccccc23)c(N)c1C#N	110%
c1ccc(Nc2ccc(Nc3nc(-c4ccccc4)nc4ccccc34)cc2)cc1	82.3%
CCC(=O)C(CC)c1cccc(OC)c1 (configuration not stated)	102%
CC(CN(C)C)Oc1ccccc1NC1=C(Cl)C(=O)C(Nc2ccccc2OC(C)CN(C)C)=C(Cl)C1=O (configuration not stated)	-64.2% (active)
O=C(Nc1nc(-c2ccccc2)cs1)c1cc(-c2ccc(Br)cc2)nc2ccccc12	35.2%
COc1cc(C2=NN(C(C)=O)C(c3cccc(Nc4ccnc5cc(C(F)(F)F)ccc45)c3)C2)cc(OC)c1OC (configuration not stated)	50.5%
O=C(Nc1cccc2ccccc12)c1cc2ccccc2cc1O	-17.6% (active)
O=[N+]([O-])c1ccccc1N(S(=O)(=O)c1ccccc1)S(=O)(=O)c1ccccc1	106% and 90%
COc1cc(/C=C/c2cc(/C=C/c3ccc(O)c(OC)c3)n(-c3c(C)cccc3C)c(=O)n2)ccc1O	-16.4% (active)
COC(=O)CC[C@@H]1O[C@@H](c2cccc(C(F)(F)F)c2)[C@@H](O)[C@H]1O	89%
O=C(OCc1ccc2c(Br)cc(Br)c(O)c2n1)N1CCN(C(=O)c2cc3ccccc3[nH]2)CC1	21.9%
CN(C)CCN1C(=O)c2cccc3c(N)ccc(c23)C1=O	38.7%
CC(=O)N1C(=S)NC(=O)C1CC(C)C (configuration not stated)	100%

SMILES	growth
COc1ccccc1/C=C/C(=O)/C=C/c1ccccc1O	-56.1% (active)
CCCCCCOC(=O)c1cc(-c2ccc(F)cc2)nc2ccccc12	105%
CCN(CC)CCNC(=O)C(F)(F)C(F)(F)C(F)(F)F	105%
N#CC1=C(N)Oc2c(sc3c(F)cccc23)C1c1ccc([N+](=O)[O-])cc1 (configuration not stated)	-41.6% (active)
Cc1ccc(/C=C2\C(=O)N(C)c3ccc(S(=O)(=O)Nc4ccc(C(C)(C)C)cc4)cc32)s1	41.8%
Clc1ccc(-c2cnc3c(-c4ccnc(N5CCNCC5)c4)cnn3c2)cc1	16.3%
COc1ccc(Cn2c(Br)c3c(c2-c2cc(OC)c(OC)c(OC)c2)CCc2sc(NC(C)=O)nc2-3)cc1	22.8%
O=C(Nc1ccc2cc3ccc(NC(=O)N4CCCCCC4)cc3nc2c1)N1CCCCCC1	-48.5% (active)
COc1ccc(/C=C2/C(=O)NC(SCC(=O)N3CCN(c4cc5c(cc4F)c(=O)c(C(=O)O)cn5C4CC4)CC3)=NC2N)cc1OC (configuration not stated)	102%
O=C1C(Cl)=C(Nc2ccc(S(=O)(=O)N3CCOCC3)cc2)C(=O)c2ccccc21	74.1%
O=C1c2ccccc2C(=O)c2c1oc1c2c(=O)[nH]c2ccccc21	-8.43% (active)
Cn1nc(C(F)(F)F)c(-c2ccc(Cl)c(C(F)(F)F)c2)c1-c1ccc(OCc2ccc(Cl)cc2)cc1O	-18.7% (active)
COc1cc(NC(=O)CCSc2nc3ccc(Cl)cc3c(=O)n2Cc2ccccc2)cc(OC)c1OC	93%
OCCCc1n(Cc2ccc3ccccc3c2)c2ccccc2[n+]1Cc1ccc2ccccc2c1	-27.7% (active)
COc1ccc(-c2nc(-c3ccccn3)c(-c3ccccn3)n2CC(C)C)cc1OC1CCCC1	-10.7% (active)
Clc1ccc(-c2nnc(-c3ccco3)o2)cc1	100%
Cc1nc2cc(-c3nn(C(C)C)c4ncnc(N)c34)ccc2o1	-37.7% (active)
CN1C(=O)/C(=C\c2c(Cl)cccc2Cl)c2ccccc21	37.7%
C=C1C(=O)O[C@H]2[C@H]1CC/C(C=Nc1c(N)cc(C(F)(F)F)cc1Br)=C\CC[C@@]1(C)O[C@@H]21	-16.6% (active)
COc1cccc(-c2nc3occn3c2-c2ccnc(NCCNS(=O)(=O)c3ccc(C(F)(F)F)cc3)n2)c1	77.4%
Cc1cc(Oc2ccccc2)ccc1Nc1ncnc2ccc(-c3cnc(Cl)c(NS(C)(=O)=O)c3)cc12	-18.9% (active)
Oc1nc(NCCc2ccccc2)sc1/C=C1\C=Nc2ncccc21	-2.06% (active) and -14.5% (active)
Cc1ccc2c(c1)c(-c1nc(-c3c[nH]c4ncccc34)cs1)cn2C	-2.68% (active)

SMILES	growth
COc1ccc(C2c3sc4c(F)cccc4c3Oc3nc[nH]c(=O)c32)cc1 (configuration not stated)	54.6%
O=C(O)c1ccccc1C(=O)c1ccc(I)cc1	108%
Cc1cccc(NC(=O)CCc2ccc(N3C(N)=NC(N)=NC3(C)C)cc2)c1	39.9%
N=C(c1ccccc1)N(Cc1ccccc1)Cc1ccccc1	98.2%
NC(CSC(c1ccccc1)(c1ccccc1)c1ccc2c(c1)OCO2)C(=O)O (configuration not stated)	-56.6% (active)
CC12CCC3C(=CCc4cc(O)ccc43)C1CCC2=O (configuration not stated)	96.9%
COc1ccc(N2C(=O)c3cc(Cl)ccc3NC2SCc2ccccc2)cc1 (configuration not stated)	98.1%
NC(N)=N/N=C(/c1ccccc1)c1ccc(F)cc1	14.9%
N#CC1=C(N)Oc2c(sc3c(Br)cccc23)C1c1ccc(Cl)cc1 (configuration not stated)	1.22% (active)
O=C1c2c(c3c4ccccc4n(CCCCCCN4CCOCC4)c3c3[nH]c4ccccc4c23)C(=O)N1O	103%
CN(C)c1ccc(C(=C2C=CC(=[N+](C)C)C=C2)c2ccc(N(C)C)cc2)cc1	-82.4% (active)
O=C(/C=C/c1cccc(Cl)c1)c1ccccc1	82.8% and 74.6%
CC(C)CCN(CCCNc1c2c(nc3ccccc13)CCCC2)CCC(C)C	57.2%
NS(=O)(=O)Oc1ccc2nc(Nc3ccc(F)c(F)c3)ccc2c1	96.9%
CCCCCCCCCCCCNc1ncnc2[nH]ncc12	55.7%
COC(OC)c1ccccc1	107%
COc1ccc(C(=O)CSc2nc(-c3cc(OC)ccc3OC)cc(-c3ccc(Cl)cc3)c2C#N)cc1	25.8%
COc1cc(/C=C/C(=O)Nc2cccnc2Nc2ccc(F)cc2)cc(OC)c1OC	97.4%
OC(CCC(O)(c1ccccc1)c1ccccc1)(c1ccccc1)c1ccccc1	93.6%
CC(C)(C)c1nn(-c2ccccc2)c2c1COCN2Cc1ccc(Cl)cc1	89%
CC[Si](CC)(CC)OC1[C@@H](O[Si](CC)(CC)CC)[C@@H](CNC(=O)NC)O[C@H]1n1cnc2c(NC(=O)Nc3ccccc3)ncnc21 (some centres not stated)	97.5%
